This is an account of results in PubChem BioAssay (Tox21).

Results filed as inconclusive are left out. Entries that show only a call come without a potency. Calls of active or inactive are those of the source. The call rests on the fitted dose curve.
Potency means the concentration at half of the fitted maximal effect.

The test in a line: qHTS assay for small molecule disruptors of the mitochondrial membrane potential - cell viability (AID 720634). Further: nearly all actives have a fitted effect of over 20% in size. Conditions: HepG2 viability, ATP luminescence (CellTiter-Glo), 1 h; series mostly up to 83.2 µM. The source says: U.S. Tox21 Program National Center for Advancing Translational Sciences [NCATS] NIH Chemical Genomics Center [NCGC] U.S. Environmental Protection Agency [EPA] National Institutes of Environmental Health Sciences [NIEHS] National Toxicology Program [NTP] U.S. Food and Drug Administration [FDA] Tox21 Assay Overview: Mitochondrial membrane potential (MMP), one of the parameters for mitochondrial function, is generated by mitochondrial electron transport chain that creates an electrochemical gradient by a series of redox reactions. This gradient drives the synthesis of ATP, a crucial molecule for various cellular processes. Measuring MMP in living cells is commonly used to assess the effect of chemicals on mitochondrial function; decreases in MMP can be detected using lipophilic cationic fluorescent dyes. […] The dye accumulates in the mitochondria of healthy cells as aggregates, with red fluorescence. The mitochondrial potential decreases and the dye could not accumulate in the mitochondria and remains in the cytoplasm in monomers, with green fluorescence. In addition to the mitochondrial potential assay, these cells were also used to test the cytotoxicity by determining the cell viability in the culture based on the quantitation of ATP present. The cytotoxicity was measured in the same assay well of MMP assay.
Tox21 Assay Protocol Summary: 2,000 HepG2 cells in 5 uL/well were dispensed into black, clear-bottom 1536-well plates using a Multidrop Combi (Thermo Scientific) dispenser. The assay plates were incubated for an overnight at 37 C to allow cells to attach to the wells, followed by the transfer of 23 nL compound or DMSO vehicle by a pin tool (Kalypsys). The plates were incubated for 1 hr at 37 C and 5% CO2, followed by the addition of 5 uL of 2X m-MPI dye into each well using Flying Reagent Dispenser (Aurora Discovery) and then CellTiter-Glo reagent was added at 4 uL/well and incubated 30 min at room temperature. Then luminescence intensity was quantified on a ViewLux CCD-based plate reader.
In general terms: Quantitative high-throughput screening tests each substance at several concentrations.
As to `Cc1cnc(C(=O)O)c[n+]1[O-]`, the Potency result was “inactive”. Next, `CCN1CCCC1CNC(=O)c1cc(S(=O)(=O)CC)ccc1OC` (stereo not given): “inactive”; `CC(C)c1ccc2sc3ccccc3c(=O)c2c1`: 34.4 µM (active); `CC(=O)[C@]1(O)Cc2c(O)c3c(c(O)c2[C@@H](O[C@H]2C[C@H](N)[C@H](O)[C@H](C)O2)C1)C(=O)c1ccccc1C3=O`: “inactive”. Next, `COc1cc2c(c(OC)c1OC)-c1c(cc3c(c1OC)OCO3)C[C@@H](C)[C@](C)(O)C2`: “inactive”; `CC/C(=C(/CC)c1ccc(OP(=O)(O)O)cc1)c1ccc(OP(=O)(O)O)cc1`: “inactive”; `CCN(CC)C(=O)c1cccnc1`: “inactive”. The same measure for `Cc1ccc(C(C)(C)c2ccc(C)cc2)cc1`: “inactive”; for `O=C(Cn1cnnn1)N[C@@H]1C(=O)N2C(C(=O)O)=C(CSc3nncs3)CS[C@H]12`: “inactive”; for `C=C1C(CCl)(CCl)C2(Cl)C(Cl)C(Cl)C1(Cl)C2(Cl)Cl` (stereo not given): “inactive”. As for `CC(C)=CCC/C(C)=C/CC/C(C)=C/CC/C=C(\C)CC/C=C(\C)CCC=C(C)C`, the Potency entry was “inactive”. Next, `O=C(O)[C@H]1CN(C/C=C/P(=O)(O)O)CCN1`: “inactive”; `NC[C@@H]1CC[C@@H](N)[C@@H](O[C@H]2[C@H](O)[C@@H](O[C@H]3O[C@H](CO)[C@@H](O)[C@H](N)[C@H]3O)[C@H](N)C[C@@H]2N)O1`: “inactive”; `CC(C)(C)c1ccc2c(S(=O)(=O)O)c(C(C)(C)C)ccc2c1`: “inactive”. Next, `O=[N+]([O-])c1ccc(O)c2ncccc12`: “inactive”; `FC(F)(F)C(F)(F)C(F)(F)C(F)(F)C(F)(F)F`: “inactive”.

`CCCCCCCCCCCCN1CCCC1=O`: the Potency entry is “inactive”. Next, `CC(C)COC(=O)OCN1C(=O)CN(CCN2CC(=O)N(COC(=O)OCC(C)C)C(=O)C2)CC1=O`: “inactive”; `O=C1C2CC3CC1CC(O)(C3)C2`: “inactive”; `CO/N=C(\C(=O)N[C@@H]1C(=O)N2C(C(=O)O)=C(C[N+]3(C)CCCC3)CS[C@H]12)c1csc(N)n1`: “inactive”.

With `CCCCCCCC[N+](C)(C)CCCCCCCC`, the Potency entry was “inactive”. The same measure for `NCCO/C=C/[C@H](N)C(=O)O`: “inactive”; for `Nc1nc(/C(=C/CC(=O)O)C(=O)N[C@@H]2C(=O)N3C(C(=O)O)=CCS[C@H]23)cs1`: “inactive”.

As for `CN1CC[C@H](c2c(O)cc(O)c3c(=O)cc(-c4ccccc4Cl)oc23)[C@H](O)C1`, the Potency result was “inactive”. For the compound `NC(=O)[C@@H]1C[C@]2(NC(=O)NC2=O)c2cc(F)ccc2O1`, the Potency result was “inactive”. Consider `CCC(NC(C)C)C(O)c1ccc(O)c(O)c1` (stereo not given), for which the Potency result was “inactive”.

`CC1(C)S[C@@H]2[C@H](NC(=O)[C@H](N)c3ccc(O)cc3)C(=O)N2[C@H]1C(=O)O`: the Potency result is “inactive”. The same measure for `O=P(O)(O)OP(=O)(O)OP(=O)(O)O`: “inactive”; for `C1CCc2nnnn2CC1`: “inactive”; for `CON=C1C[C@]2(C[C@@H]3C[C@@H](C/C=C(\C)C[C@@H](C)/C=C/C=C4\CO[C@@H]5[C@H](O)C(C)=C[C@@H](C(=O)O3)[C@]45O)O2)O[C@H](/C(C)=C/C(C)C)[C@H]1C`: “inactive”. On to `CCCCCCCCCC[N+](C)(CCCCCCCCCC)CCC[Si](OC)(OC)OC`, for which the Potency is 54.5 µM (active). Take `C=CCc1cc(S(=O)(=O)c2ccc(O)c(CC=C)c2)ccc1O`: the Potency entry was “inactive”. For the compound `CO/N=C(\C(=O)N[C@@H]1C(=O)N2C(C(=O)O)=C(CSc3nc(C)c(CC(=O)O)s3)CS[C@H]12)c1csc(N)n1`, the Potency entry was “inactive”. With `CCOc1cc(CC(=O)N[C@@H](CC(C)C)c2ccccc2N2CCCCC2)ccc1C(=O)O`, the Potency result is “inactive”. Next, `CC(=O)OCC1=C(C(=O)O)N2C(=O)[C@@H](NC(=O)Cc3ccccc3)[C@H]2SC1`: “inactive”.

With `CN(C)CCC(O)(c1ccccc1)c1ccccc1Cl` (stereo not given), the Potency entry was “inactive”. Next, `CC(C)(C)C(=O)OCC(=O)[C@H]1CC[C@H]2[C@@H]3CCC4=CC(=O)CC[C@]4(C)[C@H]3CC[C@]12C`: “inactive”; `O=c1[nH]c(=O)n([C@H]2C[C@H](O)[C@@H](CO)O2)cc1/C=C/Br`: “inactive”; `Cc1onc(-c2c(F)cccc2Cl)c1C(=O)N[C@@H]1C(=O)N2[C@@H]1SC(C)(C)[C@@H]2C(=O)O`: “inactive”. As to `C[C@H](Cc1ccc(O)c(O)c1)[C@@H](C)Cc1ccc(O)c(O)c1`, the Potency result is “inactive”.
